Test results taken from PubChem BioAssay (NCATS).
Values joined by “and” are separate entries in the source; they are usually repeats but may differ in a detail not shown here. Equal values may be shown once. Results filed as inconclusive are left out. More than one record can exist for a structure, and the calls need not agree. Active and inactive are the calls of the source. Calls come from the whole dose curve; as a rule, active = well fitted curve in the direction sought with a large enough effect; inconclusive = small, poorly fitted or top-dose-only effect, or another doubt; inactive = no such curve, though single readings can be large; an effect the other way counts as inactive or inconclusive.

Assays:
[1] = test system: CRL-7250; test: Cytotoxic Profiling of Annotated Libraries Using Quantitative High-Throughput Screening (AID 1296008); conditions: Five cell lines viability, CellTiter-Glo ATP luminescence, 48-72 h; max response: active compounds read low; note: nearly all actives have a fitted effect of over 60% in size; note: potency is the fitted concentration of half-maximal effect
In short: (§1)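 Compounds were pin-transferred onto cells and incubated 48 or 72 hr at 37 degree Celsius, 95% humidity. CellTiter-Glo was added, plates sat 10 min at room temperature, then ATP-coupled luminescence was imaged as the viability read-out.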

[2] = test system: HEK293; test: as above; conditions: Five cell lines viability, CellTiter-Glo ATP luminescence, 48-72 h; max response: active compounds read low
In short: as §1

[3] = test system: HaCat; test: as above; conditions: Five cell lines viability, CellTiter-Glo ATP luminescence, 48-72 h; max response: active compounds read low
In short: as §1

[4] = test system: KB-3-1; test: as above; conditions: Five cell lines viability, CellTiter-Glo ATP luminescence, 48-72 h; max response: active compounds read low
In short: as §1

[5] = test system: NIH3T3; test: as above; conditions: Five cell lines viability, CellTiter-Glo ATP luminescence, 48-72 h; max response: active compounds read low
In short: as §1

[6] = test system: MCC-13; test: qHTS assay to identify novel small-molecules to repurpose for Merkel cell carcinoma treatment (AID 1296009); conditions: MCC and control cell lines, CellTiter-Glo viability, 72 h; series mostly up to 46 µM; note: nearly all actives have a fitted effect of over 60% in size
In short: (§2)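 qHTS format: cells treated with library compounds in DMSO across 8 (NPC) or 11 (MIPE) concentrations. Readout after 72 hr at 37 degree celsius was CellTiter-Glo luminescence.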

[7] = test system: MCC-26; test: as above; conditions: MCC and control cell lines, CellTiter-Glo viability, 72 h; series mostly up to 46 µM
In short: as §2

[8] = test system: MKL-1; test: as above; conditions: MCC and control cell lines, CellTiter-Glo viability, 72 h; series mostly up to 46 µM
In short: as §2

[9] = test system: MKL-2; test: as above; conditions: MCC and control cell lines, CellTiter-Glo viability, 72 h; series mostly up to 46 µM
In short: as §2

[10] = test system: UISO; test: as above; conditions: MCC and control cell lines, CellTiter-Glo viability, 72 h; series mostly up to 46 µM
In short: as §2

[11] = test system: C33A; test: Primary qHTS to identify gynecologic anti-cancer compounds using libraries of approved drugs and bioactive compounds (AID 1345084); conditions: Gynecologic cancer cell panel viability, ATPlite luminescence, 48 h; series mostly up to 57.5 µM; note: nearly all actives have a fitted effect of over 55% in size
In short: (§3)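 Cytotoxicity screen measuring ATP content by luciferase luminescence. Each compound is applied at five concentrations for 48 h at 37 C with 5% CO2.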

[12] = test system: CAOV3; test: as above; conditions: Gynecologic cancer cell panel viability, ATPlite luminescence, 48 h; series mostly up to 57.5 µM
In short: as §3

[13] = test system: CASKI; test: as above; conditions: Gynecologic cancer cell panel viability, ATPlite luminescence, 48 h; series mostly up to 57.5 µM
In short: as §3

[14] = test system: Es-2; test: as above; conditions: Gynecologic cancer cell panel viability, ATPlite luminescence, 48 h; series mostly up to 57.5 µM
In short: as §3

[15] = test system: HeLa; test: as above; conditions: Gynecologic cancer cell panel viability, ATPlite luminescence, 48 h; series mostly up to 57.5 µM
In short: as §3

[16] = test system: Hek293T; test: as above; conditions: Gynecologic cancer cell panel viability, ATPlite luminescence, 48 h, control line for the selectivity index; series mostly up to 57.5 µM
In short: as §3

[17] = test system: WaGa; test: qHTS assay to identify novel small-molecules to repurpose for Merkel cell carcinoma treatment (AID 1296009); conditions: MCC and control cell lines, CellTiter-Glo viability, 72 h; series mostly up to 46 µM; note: nearly all actives have a fitted effect of over 60% in size
In short: as §2

[18] = test system: HACAT; test: as above; conditions: MCC and control cell lines, CellTiter-Glo viability, 72 h; at 44.8 µM (top of the series) unless noted
In short: as §2

[19] = test system: NIH3T3; test: as above; conditions: MCC and control cell lines, CellTiter-Glo viability, 72 h; at 44.8 µM (top of the series) unless noted
In short: as §2

[20] = test system: HEK293T; test: as above; conditions: MCC and control cell lines, CellTiter-Glo viability, 72 h; at 44.8 µM (top of the series) unless noted
In short: as §2
% is set by controls: 0 for no effect and ±100 for the full control effect.

CCN(CC)CCNC(=O)c1ccc(NC(C)=O)cc1
inactive: outcome [1] | max response [2] 3.23% | max response [3] 0.497% | max response [4] 1.57% | max response [5] -3.76% | Potency [6] | Potency [7] | Potency [8] | Potency [9] | Potency [10] | Potency [11] | Potency [12] | Potency [13] | Potency [14] | Potency [15] | Potency [16]

Cc1ccc(S(=O)(=O)NC(=O)NN2CCCCCC2)cc1
inactive: outcome [1] | max response [2] -0.0062% | max response [3] 3.13% | max response [4] 3.88% | max response [5] 0.771% | Potency [6] | Potency [7] | Potency [8] | Potency [9] | Potency [10] | Potency [17] | Potency [11] | Potency [12] | Potency [13] | Potency [14] | Potency [15] | Potency [16]

NC(N)=N/N=C/c1c(Cl)cccc1Cl
inactive: max response [1] 3.75% | max response [3] -6.3% | max response [4] 0.665% | max response [5] 3.93% | Potency [6] | Potency [7] | Potency [8] | Potency [9] | Potency [10] | Potency [11] | Potency [12] | Potency [13] | Potency [14] | Potency [15] | Potency [16]
active: Potency [2] 18.8 µM

CCCCOCCOCCOCc1cc2c(cc1CCC)OCO2
inactive: max response [1] 0.375% | max response [3] 2.25% and -5.48% | max response [5] -13.2% and 0.929% | Potency [6] | Potency [7] | Potency [8] | Potency [9] | Potency [10] | Potency [17] | Potency [11] | Potency [12] | Potency [13] | Potency [14] | Potency [15] | Potency [16]
active: Potency [1] 61.8 µM

CC(C)(Oc1ccc(CCNC(=O)c2ccc(Cl)cc2)cc1)C(=O)O
inactive: max response [1] -10.1% | max response [2] -102% | outcome [3] | max response [4] 2.41% | outcome [5] | outcome [18] | Potency [6] | Potency [7] | Potency [9] | outcome [19] | Potency [10] | Potency [17] | Potency [11] | Potency [12] | Potency [13] | Potency [14] | Potency [15] | Potency [16]

O=C1CC2(CCCC2)CC(=O)N1CCCCN1CCN(c2ncccn2)CC1
inactive: outcome [1] | max response [2] -2.12% | outcome [3] | max response [4] -1.42% | max response [5] -6.17% | outcome [18] | Potency [6] | Potency [7] | Potency [8] | Potency [9] | Potency [10] | Potency [17] | Potency [11] | Potency [13] | Potency [14] | Potency [15] | Potency [16]

CN(C)CCOC(=O)COc1ccc(Cl)cc1
inactive: max response [1] -13.3% | max response [2] 2.83% | outcome [3] | max response [4] -1.09% | max response [5] 0.547% | outcome [18] | Potency [6] | Potency [7] | Potency [9] | Potency [10] | Potency [17] | Potency [11] | Potency [12] | Potency [13] | Potency [14] | Potency [15] | Potency [16]

CCCOc1ccccc1-c1nc2n[nH]nc2c(=O)[nH]1
inactive: max response [1] -0.525% | max response [2] 2.92% | outcome [3] | max response [4] -27% | max response [5] -1.31% | outcome [18] | Potency [6] | Potency [7] | Potency [8] | Potency [9] | Potency [10] | Potency [17] | Potency [11] | Potency [12] | Potency [13] | Potency [14] | Potency [15] | Potency [16]

CC(=O)OCC1=C(C(=O)O)N2C(=O)[C@@H](NC(=O)Cc3cccs3)[C@H]2SC1
inactive: max response [1] 1.94% | max response [2] -2.75% | outcome [3] | max response [4] 1.19% | outcome [5] | outcome [18] | Potency [6] | Potency [7] | Potency [8] | Potency [9] | outcome [19] | Potency [10] | Potency [17] | Potency [11] | Potency [12] | Potency [13] | Potency [14] | Potency [15] | Potency [16]

CCCNC(C)C(=O)Nc1ccccc1C (stereo unspecified)
inactive: max response [1] -2.89% | max response [2] 1.1% | outcome [3] | max response [4] 7.86% | max response [5] -0.782% | outcome [18] | Potency [6] | Potency [7] | Potency [8] | Potency [9] | Potency [10] | Potency [17] | Potency [11] | Potency [12] | Potency [13] | Potency [14] | Potency [15] | Potency [16]

O=C(CCNNC(=O)c1ccncc1)NCc1ccccc1
inactive: max response [1] 0.469% | max response [2] -20% | max response [3] -22% | max response [4] 4.64% | max response [5] -21.8% | Potency [6] | Potency [7] | Potency [8] | Potency [9] | Potency [10] | Potency [11] | Potency [12] | Potency [13] | Potency [14] | Potency [15] | Potency [16]

Cc1cc(C)c(/C=C2\C(=O)Nc3ccccc32)[nH]1
inactive: max response [1] -6.15% | outcome [2] | max response [3] -11.3% | max response [4] -3.51% | max response [5] -17.1% | outcome [20] | Potency [6] | Potency [7] | Potency [8] | Potency [9] | Potency [17] | Potency [11] | Potency [12] | Potency [13] | Potency [14] | Potency [16]

C(=C\c1ccccc1)/CN1CCN(C(c2ccccc2)c2ccccc2)CC1
active: Potency [2] 15 µM
inactive: outcome [1] | max response [3] -6.19% | max response [4] 4.11% | max response [5] -6.19% | Potency [6] | Potency [7] | Potency [8] | Potency [9] | Potency [10] | Potency [17] | Potency [11] | Potency [12] | Potency [13] | Potency [14] | Potency [15] | Potency [16]
